Experimental data published in publication PMC4336329 (PLoS ONE, 2015).
The campaign covered roughly 310,000 compounds. About 14,000 (4.5%) showed an effect of 50% or more. Effects have a minus sign here. This is one part of a sample in which strong results are shown more often than they occur.

Target: human ether-à-go-go-related gene (hERG) potassium channel (human, UniProt Q12809)
Experiment: primary screen, population patch clamp on CHO cells stably expressing hERG; higher = less effect of the substance
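Further: peak tail current of the secondary pulse compared with the same well before compound.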

Chain of human ether-à-go-go-related gene (hERG) potassium channel (Q12809 whole entry, looked up): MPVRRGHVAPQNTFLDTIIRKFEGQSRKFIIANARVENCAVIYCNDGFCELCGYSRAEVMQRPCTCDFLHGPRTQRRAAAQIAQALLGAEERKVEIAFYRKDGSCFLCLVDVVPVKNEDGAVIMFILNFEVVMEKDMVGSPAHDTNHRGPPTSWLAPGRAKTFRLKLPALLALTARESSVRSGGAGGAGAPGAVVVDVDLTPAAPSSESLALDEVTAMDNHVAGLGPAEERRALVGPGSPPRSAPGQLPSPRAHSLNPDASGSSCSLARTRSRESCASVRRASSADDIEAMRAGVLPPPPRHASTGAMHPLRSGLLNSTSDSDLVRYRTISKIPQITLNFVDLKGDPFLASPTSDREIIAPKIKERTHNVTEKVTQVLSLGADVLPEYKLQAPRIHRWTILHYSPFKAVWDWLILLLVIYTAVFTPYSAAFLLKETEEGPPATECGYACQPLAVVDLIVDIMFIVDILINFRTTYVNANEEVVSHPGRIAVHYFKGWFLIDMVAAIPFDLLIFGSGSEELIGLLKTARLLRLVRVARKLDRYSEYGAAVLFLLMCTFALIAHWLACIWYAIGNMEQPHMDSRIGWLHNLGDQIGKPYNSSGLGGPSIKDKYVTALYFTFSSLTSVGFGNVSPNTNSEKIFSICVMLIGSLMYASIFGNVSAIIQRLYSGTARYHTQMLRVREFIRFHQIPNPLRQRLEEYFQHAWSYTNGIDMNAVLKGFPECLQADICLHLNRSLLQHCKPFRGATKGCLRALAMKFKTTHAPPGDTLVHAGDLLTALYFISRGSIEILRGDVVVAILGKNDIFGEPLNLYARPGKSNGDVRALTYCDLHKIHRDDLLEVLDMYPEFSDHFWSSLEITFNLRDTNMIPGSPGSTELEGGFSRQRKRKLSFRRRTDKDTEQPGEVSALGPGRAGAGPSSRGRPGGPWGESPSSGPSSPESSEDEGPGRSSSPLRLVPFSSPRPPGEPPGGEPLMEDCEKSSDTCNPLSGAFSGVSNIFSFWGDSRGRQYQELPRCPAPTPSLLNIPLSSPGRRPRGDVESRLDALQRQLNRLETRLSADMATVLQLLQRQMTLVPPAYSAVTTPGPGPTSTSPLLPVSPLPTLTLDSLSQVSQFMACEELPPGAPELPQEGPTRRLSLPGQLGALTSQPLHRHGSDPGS

Structure (SMILES) | hERG current change (%, negative = inhibition) at 10uM [%]
CCOc1ccc(NC(=O)CN2CCN(CC(=O)Nc3ccccc3OC)CC2)cc1 | -74.1
O=C(Nc1ccncc1)C1CCN(S(=O)(=O)c2ccc(Cl)c(C(F)(F)F)c2)CC1 | -69.9
Fc1ccccc1CN1CCN(c2ccc(Cl)cc2)CC1 | 1.71
O=C(NCc1ccccn1)C1CC(c2ccccc2Cl)=NO1 (centres unmarked) | 14.1
CC1CC(C)CN(CC(O)COCc2ccccc2F)C1.Cl (centres unmarked) | -23.4
COc1cc(C(=O)NC2CCCCC2)ccc1OC1CCN(C(C)=O)CC1 | 7.63
COc1cccc(-n2c(C)nn(CCOc3ccccc3)c2=O)c1 | 8.58
CCN1CCCC(CO)(Cc2ccccc2)C1 (centres unmarked) | 13.3
CN(C(=S)NC(=O)c1ccccc1)c1c(N)n(Cc2ccccc2)c(=O)[nH]c1=O | 0.51
CC1(C)C2CCC(C2)C1(C)NC(=O)CN1CCCC1.Cl (centres unmarked) | -0.213
CCc1noc(C)c1C(=O)Nc1nc(-c2ccccc2)cs1 | -32.6
Br.C1=C(c2ccco2)N2CCN=C2S1 | 1.91
Cc1cc(C)c2nc(N(CCCN(C)C)C(=O)c3ccc4c(c3)OCCO4)sc2c1.Cl | -51.2
Cc1ccc(OCC(=O)Nc2ccc(S(=O)(=O)N3CCCC3)cc2)cc1 | 15.5
CN(C(=O)c1ccc(Cl)c([N+](=O)[O-])c1)C1(C)CCS(=O)(=O)C1 (centres unmarked) | -10.9
CC(C)Nc1cc(C(C)(C)C)nc2c(-c3ccccc3)cnn12 | 8.72
CCc1ccc(OCC(=O)N(Cc2cccs2)C2CCS(=O)(=O)C2)cc1 (centres unmarked) | -47.8
Cc1cc(C)cc(NC(=O)COC(=O)CCCC2=NS(=O)(=O)c3ccccc3N2)c1 | -55.9
CN(C)Cc1c(-c2ccc(Cl)cc2)nc2ccccn12 | 0.0702
CCN(CC(=O)Nc1c(F)cccc1F)C(=O)C1CCN(c2ncnc3sc(C)c(C)c23)CC1 | -57.8

Structure (SMILES) | hERG current change (%, negative = inhibition) at 10uM [%]
O=[N+]([O-])c1ccc(N2CCN(S(=O)(=O)c3ccccc3[N+](=O)[O-])CC2)cc1NCc1cccnc1 | -8.91
CCn1c(SCC(=O)Nc2oc(C)c3c(C)n[nH]c(=O)c23)nc2sc(C)c(C)c2c1=O | -61.7
COc1ccc(C(C)=O)cc1CSC(=N)N.Cl | 9.4
Cc1ccc(-c2nn3c(C)nnc3c3ccccc23)cc1S(=O)(=O)NCCO | 11
O=C(NCc1ccco1)C(=O)c1cn(CC(=O)N2CCCCC2)c2ccccc12 | 19.3
COc1ccc2c(c1)C=C(CN1CCN(C(C)C)C(CCO)C1)CO2 (centres unmarked) | 5.68
O=[N+]([O-])c1ccc(C(=S)N2CCC(Cc3ccccc3)CC2)cc1 | -32.4
COc1ccc(-c2cc(C)no2)cc1S(=O)(=O)N(C)c1ccc(C)cc1 | -29.6
O=C(CCN1CCOCC1)Nc1ccc(F)cc1 | -10.5
CCN1CCC2(CCN(C(=O)c3cc(COc4cc(C)ccc4C)on3)C2)C1 (centres unmarked) | -54.8
COc1ccccc1NC(=O)N1CCN(c2ccc(F)cc2)CC1 | -18.7
Cc1c(/C=N\NC(=O)C2COc3ccc(C(C)(C)C)cc3O2)c2ccccc2n1C (centres unmarked) | 14
N#C/C(=C/c1cc(Br)cs1)C(=O)NCC1CCCO1 (centres unmarked) | -14.8
Cn1c(SCc2cccc([N+](=O)[O-])c2)nc2c(c1=O)SCC2 | -36.6
CCN(CC)CCNC(=O)c1cn(-c2ccccc2)nc1-c1cccs1.Cl | -69
CC(=NCCC1=CCCCC1)c1c(O)n(-c2ccccc2)c(=O)[nH]c1=O | 4.58
Cc1ccnc(NC(=O)CN(C)S(=O)(=O)c2cccc3nsnc23)c1 | 7.8
CCc1cc(C(=O)N2CCN(c3ccccc3OC)CC2)sc1C | -15
Cc1oc(-c2ccc(Cl)cc2)nc1CN1CCCC(C(=O)NCCCN2CCCC2=O)C1 (centres unmarked) | -30.8
Cc1cc(C)n(-c2cc(N3CCN(C(=O)c4cccc(F)c4)CC3)ccc2[N+](=O)[O-])n1 | -67.9

Structure (SMILES) | hERG current change (%, negative = inhibition) at 10uM [%]
CCN1CCN(C(=O)c2ccc(COc3ccc(Cl)cc3)o2)CC1 | -52.5
CCOc1ccc(N2CC(C(=O)NNC(=O)c3ccc(F)cc3)CC2=O)cc1 (centres unmarked) | -25.4
CCOc1ccccc1NC(=O)c1cc(CC(C)C)oc1C | -0.536
CCOC(=O)C1C(=O)NC(N2CCN(CC)CC2)=NC1c1ccccc1 (centres unmarked) | 16.8
O=C(Nc1ccccc1Cl)N1CCN(c2ccc3nncn3n2)CC1 | -23.2
Cc1sc2ncnc(N3CCC(C(=O)Nc4ccccc4C(C)(C)C)CC3)c2c1C | -15.2
Cc1noc(C)c1COC(=O)c1cccnc1Cl | 3.21
O=C(C1CCOCC1)N1CCCC(N2CCN(c3ccc(F)cc3)CC2)C1 (centres unmarked) | -3.64
CS(=O)(=O)N(CC(=O)Nc1ccc(F)cc1)C1CCCCC1 | 12.6
COC(=O)c1ccc(NC(=O)CSc2nn3c(=O)c(C)nnc3s2)cc1 | 7.44
CCOC(=O)C1CCN(Cc2cc(=O)oc3cc(C)ccc23)CC1 | -47.8
Cc1noc(C)c1COc1cccc(C(=O)Nc2ccccc2)c1 | -7.11
Cc1nn(-c2ccccc2)c(N2CCCC2)c1/C=N/NC(=O)c1cc(-c2ccccc2)nc2ccccc12 | 13.3
COc1ccc(N2CCN(CCC(O)c3ccc4ccccc4c3)CC2)cc1 (centres unmarked) | -68.3
Nc1scc[n+]1Cc1cccc2cccnc12.[Br-] | -12.3
Cc1ccc(N)c(C(=O)CCCCC(=O)O)c1 | 7.01
COc1cc(NC(=O)c2c(-c3ccccc3Cl)noc2C)c2ncccc2c1 | 25.5
CN1CCN(c2ccc([N+](=O)[O-])cc2NC(=O)c2ccco2)CC1 | -66.9
CCC(=O)NC(=S)Nc1ccc(N2CCOCC2)cc1 | -2.62
